Screens from PubChem BioAssay.
In the library only some 4.6% were active in any assay of this set; here they are far more common.
FAS TE block: FAS thioesterase domain inhibitors, primary screen, biochemical, fluorescence intensity, uHTS; Fatty acid synthase (Homo sapiens), P49327; recombinant FAS-TE, OMFH fluorogenic substrate, fluorescence endpoint; inhibition, % at 15 µM; actives 0.67% (n = 360,000);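 active = compounds whose normalised, plate-corrected inhibition of enzyme fluorescence in the single-dose primary screen is 50% or more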
GRIN3A LBD mod: binders of NR3A ligand-binding domain, primary screen, biophysical, differential scanning fluorimetry, uHTS; AID 1259313, 2017; Tm shift relative to glycine control, % at 25 µM; NR3A LBD differential scanning fluorimetry, Tm shift; 0% = protein alone, 100% = glycine-bound protein; Glutamate receptor ionotropic, NMDA 3A (GRIN3A) ligand-binding domain; actives 2.5% (n = 340,000);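 active = melting temperature shift of at least 10% of the positive control shift, at one fixed dose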
ADAM10 inh: human ADAM10 inhibitors, primary screen, biochemical, QFRET, HTS; actives 0.62% (n = 370,000); recombinant ADAM10, EDANS/DABCYL FRET peptide cleavage, 3 h; Disintegrin and metalloproteinase domain-containing protein 10 (Homo sapiens), O14672; inhibition, % at 7 µM;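 active = inhibition above a per-campaign cutoff equal to the mean of compounds falling between control-based bounds plus 3 SD, cut at about 20% in these data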
ADAM17 inh: ADAM17 inhibitors, primary screen, biochemical, QFRET; Disintegrin and metalloproteinase domain-containing protein 17 (Homo sapiens), P78536; recombinant ADAM17, EDANS/DABCYL FRET peptide cleavage; inhibition, % at 6.95 µM; actives 0.83% (n = 370,000); AID 720648, 2013;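 active = inhibition above the mean of compounds lying between control limits plus 3 SD, set per campaign, cut at about 8.5% in these data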
proKLK7 act: proKLK7 zymogen activators, primary screen, biochemical, fluorescence intensity | purified proKLK7, EDANS-DABCYL substrate fluorescence; 100% is mature enzyme control, 0% vehicle | activation, % at 7 µM | Kallikrein-7 (Homo sapiens), P49862 | AID 652039, 2013 | actives 0.9% (n = 370,000);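 active = activation above the mean of all tested compounds plus 3 SD, computed per campaign excluding outliers beyond control limits, cut at about 13% in these data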
Large screens that a line does not name were inactive.

CC(=O)NC(c1ccccc1)c1cc([N+](=O)[O-])c2cccnc2c1O (centres undefined)	none
COCCNC(=O)CSc1ccc(-c2nc3ccccc3[nH]2)cn1	none
O=C(Cc1ccc(Cl)cc1)Nc1cccc(S(=O)(=O)N2CCCCC2)c1	none
C#Cc1cccc(OC[C@@H](O)CN2CCC(C(O)(c3ccccc3)c3ccccc3)CC2)c1	none (no result: FAS TE block, GRIN3A LBD mod)
CCCCN=C(N)NC(=O)OCc1ccccc1	none (no result: FAS TE block, GRIN3A LBD mod)
COc1ccc(C2C(C#N)=C(C)NC3=C2C(=O)CC(C)(C)C3)c(OC)c1 (centres undefined)	none (no result: ADAM10 inh, ADAM17 inh, proKLK7 act)
COc1cccc(N(C)C(=O)[C@@H](C2CC2)[C@@H](O)c2ccc3ccccc3c2)c1	none (no result: FAS TE block, GRIN3A LBD mod)
O=C(Nc1cccc(C(F)(F)F)c1)c1ccccc1NC(=O)C1CCCCC1	GRIN3A LBD mod 10
Cn1cccc1[C@]1(O)C(=O)Nc2ccc(F)cc21	none (no result: FAS TE block, GRIN3A LBD mod)
N#C/C(=C\c1ccc(-c2cccc([N+](=O)[O-])c2)o1)C(=O)Nc1nc(-c2cccs2)cs1	GRIN3A LBD mod 11
CCOC(=O)c1c(NC(=S)Nc2ccccc2)sc2c1CC(C)(C)SC2	GRIN3A LBD mod 13
CCOC(=O)C1CCN(C(=O)C(C)(C)NC(=O)Nc2ccc3c(c2)CCC3)CC1	none (no result: FAS TE block, GRIN3A LBD mod, proKLK7 act)
O=C(Nc1cccc(C(=O)O)c1)Nc1ccc2c(c1)OCO2	GRIN3A LBD mod 24
Cc1cc(SCC(=O)N/N=C/c2ccc(O)cc2O)c(C)cc1Br	GRIN3A LBD mod 18
CCc1nnc(NC(=O)CN2CCOCC2)s1	GRIN3A LBD mod 14
O=C(Nc1cccc([N+](=O)[O-])c1)c1cc(S(=O)(=O)N2CCOCC2)cs1	GRIN3A LBD mod 22
COc1ccc(NC(=O)COC(=O)c2ccc(S(=O)(=O)N3CC(C)CC(C)C3)cc2)cc1OC (centres undefined)	none (no result: GRIN3A LBD mod)
Cc1cc(C)cc(N(CC(=O)NCc2ccc(F)cc2)C(=O)c2snc(C(N)=O)c2N)c1	GRIN3A LBD mod 11
Cn1c(SCC(=O)Nc2sccc2C(N)=O)nc2ccccc2c1=O	GRIN3A LBD mod 35
CCOC(=O)Cn1cc(CN2C(C(=O)OC)CN(Cc3ccc(C)cc3)CCS2(=O)=O)nn1 (centres undefined)	none (no result: FAS TE block, GRIN3A LBD mod)
O=C(N/N=C/c1cccc(O)c1)c1ccc(COc2ccccc2Br)cc1	GRIN3A LBD mod 35.0
O=C(CSc1nnc(-c2ccncc2)n1-c1ccccc1)Nc1cccc2ccccc12	none (no result: FAS TE block, GRIN3A LBD mod)
O=C(Nc1ccc(F)cc1)c1ccccc1	GRIN3A LBD mod 16
Cc1ccc(C(=O)Nc2ccc(S(=O)(=O)N3CCOCC3)cc2)cc1C	GRIN3A LBD mod 22
C[N+]1(C)[C@H]2CC[C@H]1CC(OC(=O)C(O)c1ccccc1)C2 (some centres undefined)	none (no result: FAS TE block, GRIN3A LBD mod)
Cc1ncc(N=Nc2ccccc2Cl)c(-c2ccccc2)n1	GRIN3A LBD mod 17
O=C(NCCCN1CCOCC1)c1ccc2c(c1)N(Cc1ccccc1)CCS2	none
COC(=O)[C@]12C[C@H](CC(=O)N3CCCC3)C(=O)N(Cc3cccc4ccccc34)C1=C[C@H](COCc1ccccc1)O[C@@H]2C	none (no result: FAS TE block, GRIN3A LBD mod)
COc1ccc(Cl)cc1Nc1nc(-c2cccnc2)cs1	GRIN3A LBD mod 23.6
Cc1ccccc1/C=N/Nc1nc2ccccc2[nH]1	none
CC(OC(=O)c1cc(Br)ccc1O)C(=O)Nc1ccc(S(=O)(=O)N2CCCC2)cc1 (centres undefined)	GRIN3A LBD mod 11
COC(=O)c1nn(-c2ccccc2)c(Cl)c1/C=N/OCc1ccc(Cl)cc1Cl	GRIN3A LBD mod 12.4
CCC(=O)N1CCc2cc(Br)cc(S(=O)(=O)CC(=O)OC)c21	GRIN3A LBD mod 14.0 (no result: ADAM10 inh, ADAM17 inh, proKLK7 act)
C=CCNc1sc(C(=O)c2ccccc2)c(N)c1C#N	none
COc1ccc(Oc2cn[nH]c2-c2ccc(OCC(=O)NN)cc2O)cc1	none
O=C(Nc1ccc(S(=O)(=O)N2CCOCC2)cc1)c1ccc([N+](=O)[O-])s1	GRIN3A LBD mod 29
COC(=O)Cn1nc(-c2ccccc2)c2cccc(C(F)(F)F)c21	none (no result: FAS TE block, GRIN3A LBD mod, proKLK7 act)
NC(N)=NS(=O)(=O)c1ccc(N/C=C/C(=O)c2ccc(Cl)c(Cl)c2)cc1	GRIN3A LBD mod 13
CCOC(=O)c1nn(-c2ccccc2)c(=O)c2c(N)scc12	none
COc1ccc(-c2cc(-c3nnc(COC(=O)c4ccc(O)cc4)o3)c3ccccc3n2)cc1OC	GRIN3A LBD mod 15
CN(C(=O)COC(=O)c1ccccc1Nc1ccccc1)c1c(N)n(Cc2ccccc2)c(=O)[nH]c1=O	GRIN3A LBD mod 24
COc1cccc(CNc2nc3cc(-c4cccc(Cl)c4)sc3c(=O)n2C)c1	none (no result: GRIN3A LBD mod)
CC(=O)Nc1ccc(NC(=O)CSc2nnc(-c3n[nH]c4c3CCC4)n2N)cc1	none (no result: FAS TE block, GRIN3A LBD mod)
Cc1cc(NC(=S)N(CCCN2CCOCC2)Cc2ccco2)ccc1Cl	GRIN3A LBD mod 13
CC(C)[C@H](NC(=O)OC(C)(C)C)C(=O)N1CCC(Oc2cccnc2)CC1	none (no result: FAS TE block, GRIN3A LBD mod)
O=C1c2cc([N+](=O)[O-])ccc2-c2ncccc21	none
COc1cc(NC(=O)c2ccc3snnc3c2)cc(OC)c1	GRIN3A LBD mod 19
COc1ccc(CCC(=O)OCC(=O)c2ccc(C)cc2)cc1	GRIN3A LBD mod 56
O=C(COc1ccccc1)OCC(=O)c1c[nH]c2ccccc12	none
CC(=O)c1sc2nc(-c3ccc(C)cc3)c3c(c2c1N)CCCC3	GRIN3A LBD mod 10
Cc1ccc2oc(=O)c3cnn(CC(=O)NCCC(C)C)c3c2c1	GRIN3A LBD mod 12.8
Cc1ccc(C(=O)Nc2nc3ccccc3s2)s1	GRIN3A LBD mod 18
Cc1cccc(NC(=O)CCC(=O)N/N=C/c2cc([N+](=O)[O-])ccc2O)c1	none
COc1cc(NC(=O)Cn2nc(C(F)(F)F)c(Br)c2C)cc([N+](=O)[O-])c1	GRIN3A LBD mod 21
CCc1nc(N2CCOCC2)c(C#N)c2c1CCCC2	none
COc1ccc(-c2n[nH]c(C)c2-c2cscn2)c(O)c1	none
COc1ccc(/C(N)=N/OC(=O)c2cccs2)cc1OC	GRIN3A LBD mod 22
COc1cccc(C(=O)N[C@H](C(=O)N2CCC[C@H]2C(=O)NCCc2ccccc2Cl)C2CCCCC2)c1	none (no result: FAS TE block, GRIN3A LBD mod)
Cc1ccc(Sc2nc(C)c([N+](=O)[O-])c(C)c2C#N)cc1	none
Fc1ccc(-c2ccc(Nc3cccc(F)c3)nn2)cc1	GRIN3A LBD mod 30.2
O=C(Cn1cc(COc2ccc3ccc(=O)oc3c2)nn1)c1ccc(O)cc1	GRIN3A LBD mod 46
